# Reference: the supplement of paper PMC11001985
# Compound: C#CCNC(=O)CCSSCCC(=O)NCCc1ccc(C=O)c(C=O)c1
# Assay: lysine labeling ratio R10:1 (500 µM / 50 µM probe), SILAC-ABPP in living cells; higher = lower intrinsic lysine reactivity toward the probe, active = 2 or less
# Conditions: HeLa; probe concentrations 500 vs 50 µM
# Method in brief: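 The two probe levels, 50 µM and 500 µM, of an alkyne-tagged, disulfide-linked lysine probe were applied to living light and heavy SILAC HeLa cells in PBS at room temperature, and the labels were run in both forward and reverse orientation. Mixed lysates underwent biotin-azide click chemistry, trypsin digestion, neutravidin capture, DTT release and alkylation before LC-MS/MS on a TIMS-TOF Pro. R is the filtered median high-probe/low-probe MS1 peptide ratio for each lysine, summarised as the median over forward and reverse replicates. Nothing above 20 is reported; such values are set to 20.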
# Sequence of UniProt Q10471 (Q10471 whole entry): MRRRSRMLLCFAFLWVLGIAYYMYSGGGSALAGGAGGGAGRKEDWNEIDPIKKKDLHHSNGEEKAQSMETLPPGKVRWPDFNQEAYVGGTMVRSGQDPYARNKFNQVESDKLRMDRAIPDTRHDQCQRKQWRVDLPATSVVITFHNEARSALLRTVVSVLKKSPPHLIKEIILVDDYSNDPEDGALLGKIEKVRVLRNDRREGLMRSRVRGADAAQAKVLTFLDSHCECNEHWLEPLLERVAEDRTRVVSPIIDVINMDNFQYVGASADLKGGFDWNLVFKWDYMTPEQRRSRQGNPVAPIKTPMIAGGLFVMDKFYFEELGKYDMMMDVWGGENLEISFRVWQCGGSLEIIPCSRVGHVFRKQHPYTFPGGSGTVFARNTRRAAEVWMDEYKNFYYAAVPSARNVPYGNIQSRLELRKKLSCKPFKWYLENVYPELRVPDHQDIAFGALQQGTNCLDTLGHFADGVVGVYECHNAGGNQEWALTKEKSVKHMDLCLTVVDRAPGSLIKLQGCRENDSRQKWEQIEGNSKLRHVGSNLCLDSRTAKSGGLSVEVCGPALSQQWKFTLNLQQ
# Sequence of UniProt P53621 (P53621 whole entry): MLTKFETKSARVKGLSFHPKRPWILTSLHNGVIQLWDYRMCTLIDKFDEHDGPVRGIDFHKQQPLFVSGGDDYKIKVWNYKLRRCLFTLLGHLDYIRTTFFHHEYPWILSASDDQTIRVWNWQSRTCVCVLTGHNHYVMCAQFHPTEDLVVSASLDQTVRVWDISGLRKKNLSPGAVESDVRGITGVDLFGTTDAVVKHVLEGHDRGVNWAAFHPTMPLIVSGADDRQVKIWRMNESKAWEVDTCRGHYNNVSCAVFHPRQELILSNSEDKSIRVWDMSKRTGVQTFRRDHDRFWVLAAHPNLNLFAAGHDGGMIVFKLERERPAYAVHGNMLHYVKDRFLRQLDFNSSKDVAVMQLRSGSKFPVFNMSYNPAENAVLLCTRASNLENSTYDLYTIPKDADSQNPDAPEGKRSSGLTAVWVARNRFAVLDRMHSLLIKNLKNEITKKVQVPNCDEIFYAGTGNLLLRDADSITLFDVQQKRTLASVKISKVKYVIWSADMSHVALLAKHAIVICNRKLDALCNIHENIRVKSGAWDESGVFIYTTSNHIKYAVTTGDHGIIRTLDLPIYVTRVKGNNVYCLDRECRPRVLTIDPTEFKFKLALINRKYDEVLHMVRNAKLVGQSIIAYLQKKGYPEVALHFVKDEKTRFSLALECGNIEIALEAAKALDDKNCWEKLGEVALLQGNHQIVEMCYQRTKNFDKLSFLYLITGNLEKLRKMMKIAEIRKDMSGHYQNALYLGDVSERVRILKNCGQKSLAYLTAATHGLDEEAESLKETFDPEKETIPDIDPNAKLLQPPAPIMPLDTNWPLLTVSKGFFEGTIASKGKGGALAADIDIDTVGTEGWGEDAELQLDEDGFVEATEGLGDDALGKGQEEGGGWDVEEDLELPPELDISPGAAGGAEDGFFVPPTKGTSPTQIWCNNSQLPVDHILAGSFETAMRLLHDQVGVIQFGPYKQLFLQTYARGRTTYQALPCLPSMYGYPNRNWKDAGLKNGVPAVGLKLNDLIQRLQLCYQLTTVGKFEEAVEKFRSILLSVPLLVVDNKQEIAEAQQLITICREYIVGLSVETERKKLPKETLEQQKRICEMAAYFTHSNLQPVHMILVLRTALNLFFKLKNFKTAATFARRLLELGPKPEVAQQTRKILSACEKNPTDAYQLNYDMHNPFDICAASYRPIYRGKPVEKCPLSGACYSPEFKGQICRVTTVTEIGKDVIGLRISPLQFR
# Sequence of UniProt Q96CT7 (Q96CT7 whole entry): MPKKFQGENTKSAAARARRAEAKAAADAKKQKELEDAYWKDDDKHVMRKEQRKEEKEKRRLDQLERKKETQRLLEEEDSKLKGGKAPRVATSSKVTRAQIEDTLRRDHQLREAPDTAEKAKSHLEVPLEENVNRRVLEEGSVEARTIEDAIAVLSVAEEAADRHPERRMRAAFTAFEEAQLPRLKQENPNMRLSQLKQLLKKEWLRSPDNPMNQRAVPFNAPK
# Sequence of UniProt P49327 (P49327 whole entry, looked up): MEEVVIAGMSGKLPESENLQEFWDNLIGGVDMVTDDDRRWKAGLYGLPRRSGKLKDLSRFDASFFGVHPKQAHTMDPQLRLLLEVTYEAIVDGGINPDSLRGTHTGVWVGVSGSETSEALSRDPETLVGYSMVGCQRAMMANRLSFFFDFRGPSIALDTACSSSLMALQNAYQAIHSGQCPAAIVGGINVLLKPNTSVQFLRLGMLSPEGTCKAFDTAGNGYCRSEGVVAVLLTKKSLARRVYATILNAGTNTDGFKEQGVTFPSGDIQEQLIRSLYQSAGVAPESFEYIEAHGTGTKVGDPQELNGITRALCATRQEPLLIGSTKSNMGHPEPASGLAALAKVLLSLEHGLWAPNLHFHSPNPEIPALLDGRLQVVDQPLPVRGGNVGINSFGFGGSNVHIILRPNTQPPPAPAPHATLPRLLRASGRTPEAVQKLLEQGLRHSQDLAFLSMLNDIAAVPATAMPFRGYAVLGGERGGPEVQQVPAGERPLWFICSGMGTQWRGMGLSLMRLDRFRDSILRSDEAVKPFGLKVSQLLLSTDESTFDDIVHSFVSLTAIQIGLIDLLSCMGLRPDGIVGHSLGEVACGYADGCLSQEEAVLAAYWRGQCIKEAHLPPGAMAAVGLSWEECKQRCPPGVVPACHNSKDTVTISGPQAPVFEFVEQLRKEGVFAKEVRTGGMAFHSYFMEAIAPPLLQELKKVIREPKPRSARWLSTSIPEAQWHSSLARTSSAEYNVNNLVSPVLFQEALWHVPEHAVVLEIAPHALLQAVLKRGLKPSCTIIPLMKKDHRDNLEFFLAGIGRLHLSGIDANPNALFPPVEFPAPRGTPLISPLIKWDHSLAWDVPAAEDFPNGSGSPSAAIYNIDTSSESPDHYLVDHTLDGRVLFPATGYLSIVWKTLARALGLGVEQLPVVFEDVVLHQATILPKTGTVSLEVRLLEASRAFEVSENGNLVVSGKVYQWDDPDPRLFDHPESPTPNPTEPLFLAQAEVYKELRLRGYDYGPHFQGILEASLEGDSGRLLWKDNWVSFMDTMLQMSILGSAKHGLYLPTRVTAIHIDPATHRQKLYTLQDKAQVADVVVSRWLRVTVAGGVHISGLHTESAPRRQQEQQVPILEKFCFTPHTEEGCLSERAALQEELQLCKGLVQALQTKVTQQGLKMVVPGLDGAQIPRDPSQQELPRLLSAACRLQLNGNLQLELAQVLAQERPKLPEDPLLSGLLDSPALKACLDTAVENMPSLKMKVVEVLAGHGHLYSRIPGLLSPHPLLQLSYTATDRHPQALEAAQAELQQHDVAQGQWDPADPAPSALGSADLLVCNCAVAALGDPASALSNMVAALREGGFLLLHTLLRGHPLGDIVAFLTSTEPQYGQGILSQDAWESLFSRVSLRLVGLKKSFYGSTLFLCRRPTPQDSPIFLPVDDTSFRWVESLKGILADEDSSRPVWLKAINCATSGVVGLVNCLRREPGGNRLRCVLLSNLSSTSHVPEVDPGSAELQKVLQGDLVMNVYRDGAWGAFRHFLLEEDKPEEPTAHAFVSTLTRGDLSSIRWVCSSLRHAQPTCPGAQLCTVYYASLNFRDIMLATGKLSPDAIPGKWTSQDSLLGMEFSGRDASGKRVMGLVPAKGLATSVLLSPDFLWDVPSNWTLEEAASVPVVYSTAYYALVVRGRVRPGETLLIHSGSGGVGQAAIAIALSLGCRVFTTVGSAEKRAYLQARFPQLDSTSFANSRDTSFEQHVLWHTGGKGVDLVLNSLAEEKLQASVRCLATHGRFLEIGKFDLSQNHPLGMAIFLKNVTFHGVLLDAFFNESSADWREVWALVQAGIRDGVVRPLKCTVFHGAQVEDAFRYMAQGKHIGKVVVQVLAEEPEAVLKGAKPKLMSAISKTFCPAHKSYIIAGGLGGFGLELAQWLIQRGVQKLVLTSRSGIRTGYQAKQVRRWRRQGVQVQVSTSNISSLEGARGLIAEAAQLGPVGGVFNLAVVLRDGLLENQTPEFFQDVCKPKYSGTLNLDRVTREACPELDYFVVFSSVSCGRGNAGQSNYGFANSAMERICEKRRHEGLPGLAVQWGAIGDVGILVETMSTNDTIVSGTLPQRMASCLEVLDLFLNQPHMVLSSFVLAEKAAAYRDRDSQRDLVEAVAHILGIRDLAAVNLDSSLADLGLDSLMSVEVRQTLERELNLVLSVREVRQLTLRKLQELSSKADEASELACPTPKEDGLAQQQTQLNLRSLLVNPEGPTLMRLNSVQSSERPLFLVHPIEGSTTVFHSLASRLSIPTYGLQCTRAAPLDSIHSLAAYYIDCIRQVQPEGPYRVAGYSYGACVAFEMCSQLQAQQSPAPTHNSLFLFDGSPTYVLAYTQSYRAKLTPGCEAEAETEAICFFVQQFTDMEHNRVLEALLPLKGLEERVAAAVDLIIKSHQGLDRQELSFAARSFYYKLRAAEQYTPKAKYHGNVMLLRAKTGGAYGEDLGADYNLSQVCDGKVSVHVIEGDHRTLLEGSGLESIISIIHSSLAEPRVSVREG
# Sequence of UniProt P23528 (P23528 whole entry): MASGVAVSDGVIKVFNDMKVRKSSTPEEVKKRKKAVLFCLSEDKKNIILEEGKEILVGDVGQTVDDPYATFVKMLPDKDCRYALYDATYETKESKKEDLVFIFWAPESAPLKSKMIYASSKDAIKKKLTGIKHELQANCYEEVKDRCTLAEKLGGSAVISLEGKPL
# Sequence of UniProt P05198 (P05198 whole entry): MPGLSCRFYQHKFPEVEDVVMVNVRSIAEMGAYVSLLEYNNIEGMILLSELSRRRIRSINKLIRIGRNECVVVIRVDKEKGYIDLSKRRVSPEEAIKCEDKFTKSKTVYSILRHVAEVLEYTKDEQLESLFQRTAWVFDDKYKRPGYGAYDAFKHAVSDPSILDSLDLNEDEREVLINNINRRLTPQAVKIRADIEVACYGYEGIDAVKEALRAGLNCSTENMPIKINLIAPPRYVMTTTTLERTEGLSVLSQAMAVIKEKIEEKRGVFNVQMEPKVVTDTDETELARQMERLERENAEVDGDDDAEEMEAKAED
row,Target,lysine labeling ratio R10:1
1,UniProt Q15149 (lysine site: K3237),1.17 (active)
2,UniProt Q00341 (lysine site: K510),0.655 (active)
3,SEMA3C (lysine site: K247) (UniProt Q99985),4.79 (inactive)
4,PLXNB2 (lysine site: K1121) (UniProt O15031),0.81 (active)
5,UniProt Q16363 (lysine site: K1723),2.13 (inactive)
6,EIF2S1 (lysine site: K190) (UniProt P05198),2.9 (inactive)
7,FASN (lysine site: K1927) (UniProt P49327),1.05 (active)
8,DNASE1L1 (lysine site: K107) (UniProt P49184),1.25 (active)
9,UniProt Q9BZM4 (lysine site: K148),2.1 (inactive)
10,EBP (lysine site: K106) (UniProt Q15125),4.19 (inactive)
11,COPA (lysine site: K480) (UniProt P53621),4.64 (inactive)
12,UniProt P62851 (lysine site: K114),2.69 (inactive)
13,KRT18 (lysine site: K417) (UniProt P05783),10.9 (inactive)
14,CCDC124 (lysine site: K94) (UniProt Q96CT7),4.68 (inactive)
15,ECE1 (lysine site: K747) (UniProt P42892),4.05 (inactive)
16,SERBP1 (lysine site: K303) (UniProt Q8NC51),2.74 (inactive)
17,MCAM (lysine site: K185) (UniProt P43121),3.4 (inactive)
18,CLSTN1 (lysine site: K322) (UniProt O94985),0.805 (active)
19,GALNT2 (lysine site: K509) (UniProt Q10471),3.5 (inactive)
20,TFPI (lysine site: K102) (UniProt P10646),7.9 (inactive)

row,Target,lysine labeling ratio R10:1
1,UniProt Q9Y5I4 (lysine site: K686),5.99 (inactive)
2,RTN4 (lysine site: K1066) (UniProt Q9NQC3),3.4 (inactive)
3,TKT (lysine site: K543) (UniProt P29401),9.07 (inactive)
4,UniProt P62826 (lysine site: K134),4.19 (inactive)
5,UniProt P21589 (lysine site: K471),1.6 (active)
6,PTPRF (lysine site: K612) (UniProt P10586),4.74 (inactive)
7,ILF3 (lysine site: K553) (UniProt Q12906),4.76 (inactive)
8,VDAC1 (lysine site: K274) (UniProt P21796),0.919 (active)
9,ACTN4 (lysine site: K331) (UniProt O43707),1.71 (active)
10,UniProt P60866 (lysine site: K67),2 (inactive)
11,UniProt O60245 (lysine site: K713),2.99 (inactive)
12,PA2G4 (lysine site: K22) (UniProt Q9UQ80),0.568 (active)
13,UniProt Q15800 (lysine site: K284),1.82 (active)
14,HNRNPA1 (lysine site: K113) (UniProt P09651),4.81 (inactive)
15,NRP1 (lysine site: K509) (UniProt O14786),5.12 (inactive)
16,UniProt P25705 (lysine site: K132),1.76 (active)
17,CFL1 (lysine site: K144) (UniProt P23528),3.15 (inactive)
18,NUMA1 (lysine site: K645) (UniProt Q14980),1.09 (active)
19,UniProt P62263 (lysine site: K125),5.61 (inactive)
20,L1CAM (lysine site: K222) (UniProt P32004),9.33 (inactive)
